Test [1] addresses Tyrosine-protein kinase SYK (Homo sapiens) (UniProt P43405). The note with it: at 1 µM.
Test [2] addresses T1, Tyrosine-protein kinase Tec (Homo sapiens) (UniProt P42680).
T1 sequence (whole entry): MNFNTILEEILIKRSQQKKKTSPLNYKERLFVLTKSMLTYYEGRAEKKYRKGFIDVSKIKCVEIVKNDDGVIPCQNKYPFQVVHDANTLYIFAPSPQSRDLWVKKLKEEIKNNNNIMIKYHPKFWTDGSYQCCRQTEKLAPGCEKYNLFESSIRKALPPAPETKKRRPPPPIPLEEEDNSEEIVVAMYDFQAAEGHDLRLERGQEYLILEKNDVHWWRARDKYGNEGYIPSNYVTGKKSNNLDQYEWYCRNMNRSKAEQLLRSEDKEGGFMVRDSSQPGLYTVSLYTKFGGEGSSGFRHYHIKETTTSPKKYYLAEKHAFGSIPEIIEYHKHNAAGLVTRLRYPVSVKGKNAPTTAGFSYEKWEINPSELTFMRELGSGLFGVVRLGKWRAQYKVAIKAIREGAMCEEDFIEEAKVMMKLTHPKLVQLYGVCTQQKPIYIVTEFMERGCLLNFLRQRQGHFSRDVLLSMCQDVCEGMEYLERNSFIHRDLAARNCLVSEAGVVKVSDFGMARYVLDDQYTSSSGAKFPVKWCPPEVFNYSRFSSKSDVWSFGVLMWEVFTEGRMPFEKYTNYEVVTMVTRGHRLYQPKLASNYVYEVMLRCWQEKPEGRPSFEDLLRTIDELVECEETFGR
As to conditions: at 0.1 µM.

Test [3] addresses T1, Tyrosine-protein kinase Tec (Homo sapiens). The note with it: at 1 µM.
For test [4], the target named is Angiopoietin-1 receptor (Homo sapiens) (UniProt Q02763). As to conditions: at 0.1 µM.
Test [5] has the same target. The note with it: at 1 µM.
For test [6], the target named is T2, Non-receptor tyrosine-protein kinase TNK1 (Homo sapiens) (UniProt Q13470).
T2 sequence (whole entry): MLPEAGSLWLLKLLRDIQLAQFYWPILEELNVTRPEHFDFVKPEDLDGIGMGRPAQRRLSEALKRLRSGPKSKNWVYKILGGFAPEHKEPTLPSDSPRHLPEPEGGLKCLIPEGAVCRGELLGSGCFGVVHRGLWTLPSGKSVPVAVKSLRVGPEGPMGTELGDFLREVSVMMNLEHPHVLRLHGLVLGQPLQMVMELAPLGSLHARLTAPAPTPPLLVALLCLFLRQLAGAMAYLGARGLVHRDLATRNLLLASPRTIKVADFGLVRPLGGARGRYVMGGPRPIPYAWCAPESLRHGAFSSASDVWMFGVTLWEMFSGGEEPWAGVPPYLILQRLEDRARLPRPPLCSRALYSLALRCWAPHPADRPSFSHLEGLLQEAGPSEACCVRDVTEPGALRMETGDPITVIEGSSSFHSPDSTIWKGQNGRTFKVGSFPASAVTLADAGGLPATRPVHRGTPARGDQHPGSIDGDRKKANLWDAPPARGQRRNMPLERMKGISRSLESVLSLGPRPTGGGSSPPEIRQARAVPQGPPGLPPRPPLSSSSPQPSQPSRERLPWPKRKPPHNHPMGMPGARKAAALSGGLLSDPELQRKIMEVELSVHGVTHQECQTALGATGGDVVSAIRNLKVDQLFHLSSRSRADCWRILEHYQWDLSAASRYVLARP
As to conditions: at 0.1 µM.

Test [7] concerns the target T2, Non-receptor tyrosine-protein kinase TNK1 (Homo sapiens). The note with it: at 1 µM.
Test [8] deals with Activated CDC42 kinase 1 (Homo sapiens) (UniProt Q07912). The note with it: at 0.1 µM.
Sequence of Activated CDC42 kinase 1 (Homo sapiens) (Q07912 whole entry, looked up): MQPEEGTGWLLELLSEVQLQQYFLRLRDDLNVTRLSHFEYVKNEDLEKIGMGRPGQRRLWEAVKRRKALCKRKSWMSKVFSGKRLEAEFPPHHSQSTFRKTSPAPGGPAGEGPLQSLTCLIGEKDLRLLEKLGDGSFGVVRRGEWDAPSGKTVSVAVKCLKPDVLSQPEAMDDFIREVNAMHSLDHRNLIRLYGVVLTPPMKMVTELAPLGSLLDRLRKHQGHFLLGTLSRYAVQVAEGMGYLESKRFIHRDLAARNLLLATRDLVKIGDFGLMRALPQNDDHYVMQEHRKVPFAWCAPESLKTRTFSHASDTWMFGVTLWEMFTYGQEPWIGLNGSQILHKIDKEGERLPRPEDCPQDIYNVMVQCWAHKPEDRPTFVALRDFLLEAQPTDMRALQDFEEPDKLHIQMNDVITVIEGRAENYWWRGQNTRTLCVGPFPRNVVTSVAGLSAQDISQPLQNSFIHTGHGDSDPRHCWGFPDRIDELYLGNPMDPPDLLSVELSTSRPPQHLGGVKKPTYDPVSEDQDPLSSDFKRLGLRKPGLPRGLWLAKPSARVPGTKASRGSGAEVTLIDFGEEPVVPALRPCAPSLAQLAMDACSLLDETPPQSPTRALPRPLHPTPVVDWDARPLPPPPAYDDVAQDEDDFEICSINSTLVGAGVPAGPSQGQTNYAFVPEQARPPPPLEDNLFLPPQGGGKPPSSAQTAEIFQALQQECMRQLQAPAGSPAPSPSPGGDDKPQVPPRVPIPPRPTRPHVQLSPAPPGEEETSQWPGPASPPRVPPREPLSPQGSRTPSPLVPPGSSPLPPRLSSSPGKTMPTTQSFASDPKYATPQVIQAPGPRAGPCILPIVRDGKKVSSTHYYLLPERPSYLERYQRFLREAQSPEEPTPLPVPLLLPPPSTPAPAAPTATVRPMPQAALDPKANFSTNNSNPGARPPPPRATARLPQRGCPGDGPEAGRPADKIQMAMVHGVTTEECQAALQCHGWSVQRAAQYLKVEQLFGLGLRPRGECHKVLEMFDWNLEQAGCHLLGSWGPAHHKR
Test [9] has the same target. The note with it: at 1 µM.
The target of test [10] is High affinity nerve growth factor receptor (Homo sapiens) (UniProt P04629). As to conditions: at 0.1 µM.
Sequence of High affinity nerve growth factor receptor (Homo sapiens) (P04629 33-796 limits assumed): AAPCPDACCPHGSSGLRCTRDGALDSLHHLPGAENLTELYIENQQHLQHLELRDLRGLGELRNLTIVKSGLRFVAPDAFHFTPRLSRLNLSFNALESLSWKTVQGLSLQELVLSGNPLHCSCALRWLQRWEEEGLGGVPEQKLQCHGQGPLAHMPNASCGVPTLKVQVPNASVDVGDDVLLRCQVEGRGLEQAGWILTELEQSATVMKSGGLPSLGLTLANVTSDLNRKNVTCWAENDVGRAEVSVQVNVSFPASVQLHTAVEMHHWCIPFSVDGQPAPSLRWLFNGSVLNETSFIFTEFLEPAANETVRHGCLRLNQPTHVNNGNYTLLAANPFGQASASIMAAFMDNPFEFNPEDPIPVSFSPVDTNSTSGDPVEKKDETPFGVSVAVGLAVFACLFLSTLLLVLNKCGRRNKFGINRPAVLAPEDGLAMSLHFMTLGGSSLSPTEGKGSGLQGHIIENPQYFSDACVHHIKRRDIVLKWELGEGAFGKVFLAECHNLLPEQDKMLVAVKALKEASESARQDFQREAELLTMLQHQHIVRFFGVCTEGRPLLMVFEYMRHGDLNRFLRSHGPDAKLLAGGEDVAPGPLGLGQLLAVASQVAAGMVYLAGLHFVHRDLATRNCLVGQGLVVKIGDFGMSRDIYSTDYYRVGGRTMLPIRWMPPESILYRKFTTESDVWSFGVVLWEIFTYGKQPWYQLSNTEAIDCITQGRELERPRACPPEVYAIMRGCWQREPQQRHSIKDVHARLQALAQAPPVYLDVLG
The target is the same in test [11]. The note with it: at 1 µM.
Test [12] has as its target BDNF/NT-3 growth factors receptor (Homo sapiens) (UniProt Q16620). As to conditions: at 0.1 µM.
The target is the same in test [13]. The note with it: at 1 µM.
In test [14] the target is NT-3 growth factor receptor (Homo sapiens) (UniProt Q16288). The note with it: at 0.1 µM.
Sequence of NT-3 growth factor receptor (Homo sapiens) (Q16288 32-839 limits assumed): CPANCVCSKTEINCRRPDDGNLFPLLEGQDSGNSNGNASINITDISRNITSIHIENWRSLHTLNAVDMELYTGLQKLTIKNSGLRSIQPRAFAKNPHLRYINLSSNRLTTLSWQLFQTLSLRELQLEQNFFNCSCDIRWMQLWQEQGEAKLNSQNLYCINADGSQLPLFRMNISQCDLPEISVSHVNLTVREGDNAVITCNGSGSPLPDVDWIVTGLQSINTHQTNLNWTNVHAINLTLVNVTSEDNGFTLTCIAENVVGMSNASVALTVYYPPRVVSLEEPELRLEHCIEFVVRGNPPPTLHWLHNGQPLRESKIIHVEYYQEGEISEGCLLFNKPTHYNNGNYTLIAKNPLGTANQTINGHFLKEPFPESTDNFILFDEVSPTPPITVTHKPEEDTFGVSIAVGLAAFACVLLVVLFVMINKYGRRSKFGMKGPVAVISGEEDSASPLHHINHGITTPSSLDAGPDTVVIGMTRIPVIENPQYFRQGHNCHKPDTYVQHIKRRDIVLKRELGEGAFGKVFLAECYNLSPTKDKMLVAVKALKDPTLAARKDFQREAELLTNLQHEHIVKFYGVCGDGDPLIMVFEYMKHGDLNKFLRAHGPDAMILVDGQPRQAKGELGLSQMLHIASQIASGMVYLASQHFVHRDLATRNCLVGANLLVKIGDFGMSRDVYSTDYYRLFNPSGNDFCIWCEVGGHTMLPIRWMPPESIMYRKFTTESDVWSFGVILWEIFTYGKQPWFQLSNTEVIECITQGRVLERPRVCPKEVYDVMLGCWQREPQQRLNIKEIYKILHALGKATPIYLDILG
The target is the same in test [15]. The note with it: at 1 µM.
In test [16] the target is T3, Tyrosine-protein kinase TXK (Homo sapiens) (UniProt P42681).
T3 sequence (whole entry): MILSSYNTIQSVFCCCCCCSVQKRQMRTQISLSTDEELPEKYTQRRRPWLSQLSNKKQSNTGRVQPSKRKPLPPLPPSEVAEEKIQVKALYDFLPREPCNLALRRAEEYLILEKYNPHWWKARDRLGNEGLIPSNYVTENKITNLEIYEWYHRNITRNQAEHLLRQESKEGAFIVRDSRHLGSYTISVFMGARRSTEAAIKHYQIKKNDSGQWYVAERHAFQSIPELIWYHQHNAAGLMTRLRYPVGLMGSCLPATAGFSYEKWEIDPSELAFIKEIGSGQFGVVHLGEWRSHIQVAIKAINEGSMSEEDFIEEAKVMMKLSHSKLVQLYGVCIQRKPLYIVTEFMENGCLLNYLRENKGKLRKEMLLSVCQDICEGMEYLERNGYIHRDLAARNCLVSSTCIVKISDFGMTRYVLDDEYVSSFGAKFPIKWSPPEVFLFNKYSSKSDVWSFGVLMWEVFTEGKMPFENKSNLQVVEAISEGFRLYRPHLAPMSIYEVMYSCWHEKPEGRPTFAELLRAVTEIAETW
As to conditions: at 0.1 µM.

Test [17] concerns the target T3, Tyrosine-protein kinase TXK (Homo sapiens). The note with it: at 1 µM.
Test [18] deals with Non-receptor tyrosine-protein kinase TYK2 (Homo sapiens) (UniProt P29597). As to conditions: at 0.1 µM.
Sequence of Non-receptor tyrosine-protein kinase TYK2 (Homo sapiens) (P29597 whole entry): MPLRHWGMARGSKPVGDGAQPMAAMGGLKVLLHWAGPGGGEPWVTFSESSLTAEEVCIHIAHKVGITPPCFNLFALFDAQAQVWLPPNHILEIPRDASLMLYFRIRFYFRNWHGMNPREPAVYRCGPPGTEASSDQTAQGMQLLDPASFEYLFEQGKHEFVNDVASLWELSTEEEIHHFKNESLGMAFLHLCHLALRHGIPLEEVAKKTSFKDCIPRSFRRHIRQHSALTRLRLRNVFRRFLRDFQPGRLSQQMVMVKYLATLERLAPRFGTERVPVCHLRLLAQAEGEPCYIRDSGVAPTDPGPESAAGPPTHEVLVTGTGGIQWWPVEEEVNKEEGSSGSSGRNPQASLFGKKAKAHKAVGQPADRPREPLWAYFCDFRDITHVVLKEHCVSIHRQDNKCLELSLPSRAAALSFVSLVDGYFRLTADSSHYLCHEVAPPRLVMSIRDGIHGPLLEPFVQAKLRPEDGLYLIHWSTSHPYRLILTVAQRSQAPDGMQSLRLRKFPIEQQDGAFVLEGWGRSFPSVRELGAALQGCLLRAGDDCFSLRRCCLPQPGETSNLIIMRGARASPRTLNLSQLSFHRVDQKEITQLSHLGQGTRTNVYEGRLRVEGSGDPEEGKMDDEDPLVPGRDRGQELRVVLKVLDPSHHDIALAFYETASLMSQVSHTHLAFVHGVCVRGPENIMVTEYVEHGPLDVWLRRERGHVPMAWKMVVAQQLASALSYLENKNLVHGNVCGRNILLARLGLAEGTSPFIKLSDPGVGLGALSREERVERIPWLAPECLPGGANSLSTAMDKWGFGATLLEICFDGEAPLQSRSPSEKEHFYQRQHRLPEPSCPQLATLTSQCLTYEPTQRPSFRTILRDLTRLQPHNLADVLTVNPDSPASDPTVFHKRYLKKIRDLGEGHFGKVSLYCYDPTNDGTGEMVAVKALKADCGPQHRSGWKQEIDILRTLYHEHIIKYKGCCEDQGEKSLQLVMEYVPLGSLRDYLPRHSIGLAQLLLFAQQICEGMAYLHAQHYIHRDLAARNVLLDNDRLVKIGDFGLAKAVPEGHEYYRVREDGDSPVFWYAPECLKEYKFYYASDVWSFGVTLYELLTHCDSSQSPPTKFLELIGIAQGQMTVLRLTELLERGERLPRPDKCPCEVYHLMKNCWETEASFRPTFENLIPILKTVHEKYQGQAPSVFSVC
Test [19] has as its target T4, Dual specificity protein kinase TTK (Homo sapiens) (UniProt P33981).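 Also: reported figures are mean TTK inhibition at 1 µM.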
T4 sequence (whole entry): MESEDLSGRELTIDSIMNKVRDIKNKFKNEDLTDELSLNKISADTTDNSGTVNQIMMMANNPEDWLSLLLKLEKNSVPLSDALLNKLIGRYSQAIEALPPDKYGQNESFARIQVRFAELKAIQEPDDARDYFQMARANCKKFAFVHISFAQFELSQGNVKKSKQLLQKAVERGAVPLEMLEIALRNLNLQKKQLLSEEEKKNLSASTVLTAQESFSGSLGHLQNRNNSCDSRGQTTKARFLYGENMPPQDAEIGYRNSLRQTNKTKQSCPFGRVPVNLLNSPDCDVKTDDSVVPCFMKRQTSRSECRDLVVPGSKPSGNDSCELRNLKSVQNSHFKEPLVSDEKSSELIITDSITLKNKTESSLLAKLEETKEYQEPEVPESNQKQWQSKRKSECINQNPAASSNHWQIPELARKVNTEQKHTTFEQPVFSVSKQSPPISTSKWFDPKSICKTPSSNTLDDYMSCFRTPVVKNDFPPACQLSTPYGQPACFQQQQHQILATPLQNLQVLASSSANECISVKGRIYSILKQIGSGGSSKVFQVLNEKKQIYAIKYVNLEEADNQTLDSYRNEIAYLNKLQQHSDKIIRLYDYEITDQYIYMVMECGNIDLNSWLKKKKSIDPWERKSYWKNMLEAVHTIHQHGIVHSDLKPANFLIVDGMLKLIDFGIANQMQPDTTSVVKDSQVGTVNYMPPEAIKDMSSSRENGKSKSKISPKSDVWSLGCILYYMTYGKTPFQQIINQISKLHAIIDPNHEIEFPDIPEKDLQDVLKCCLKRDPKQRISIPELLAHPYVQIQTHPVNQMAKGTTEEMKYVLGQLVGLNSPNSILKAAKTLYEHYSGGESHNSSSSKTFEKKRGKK
The note with it: at 1 µM.

Test [20] addresses T5, Aurora kinase A (Homo sapiens) (UniProt O14965).
T5 sequence (whole entry): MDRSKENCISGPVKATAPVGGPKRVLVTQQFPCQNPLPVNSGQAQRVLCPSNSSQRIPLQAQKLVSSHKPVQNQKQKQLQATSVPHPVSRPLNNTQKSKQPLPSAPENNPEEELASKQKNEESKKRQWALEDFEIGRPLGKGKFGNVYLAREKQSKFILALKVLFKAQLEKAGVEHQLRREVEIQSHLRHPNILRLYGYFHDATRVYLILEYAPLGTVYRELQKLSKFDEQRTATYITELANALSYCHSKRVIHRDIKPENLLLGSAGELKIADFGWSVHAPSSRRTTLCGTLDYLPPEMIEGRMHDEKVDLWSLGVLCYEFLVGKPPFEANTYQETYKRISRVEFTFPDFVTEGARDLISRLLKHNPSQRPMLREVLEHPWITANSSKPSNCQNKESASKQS
The note with it: at 0.1 µM.

Sequence of BDNF/NT-3 growth factors receptor (Homo sapiens) (Q16620 32-822 limits assumed): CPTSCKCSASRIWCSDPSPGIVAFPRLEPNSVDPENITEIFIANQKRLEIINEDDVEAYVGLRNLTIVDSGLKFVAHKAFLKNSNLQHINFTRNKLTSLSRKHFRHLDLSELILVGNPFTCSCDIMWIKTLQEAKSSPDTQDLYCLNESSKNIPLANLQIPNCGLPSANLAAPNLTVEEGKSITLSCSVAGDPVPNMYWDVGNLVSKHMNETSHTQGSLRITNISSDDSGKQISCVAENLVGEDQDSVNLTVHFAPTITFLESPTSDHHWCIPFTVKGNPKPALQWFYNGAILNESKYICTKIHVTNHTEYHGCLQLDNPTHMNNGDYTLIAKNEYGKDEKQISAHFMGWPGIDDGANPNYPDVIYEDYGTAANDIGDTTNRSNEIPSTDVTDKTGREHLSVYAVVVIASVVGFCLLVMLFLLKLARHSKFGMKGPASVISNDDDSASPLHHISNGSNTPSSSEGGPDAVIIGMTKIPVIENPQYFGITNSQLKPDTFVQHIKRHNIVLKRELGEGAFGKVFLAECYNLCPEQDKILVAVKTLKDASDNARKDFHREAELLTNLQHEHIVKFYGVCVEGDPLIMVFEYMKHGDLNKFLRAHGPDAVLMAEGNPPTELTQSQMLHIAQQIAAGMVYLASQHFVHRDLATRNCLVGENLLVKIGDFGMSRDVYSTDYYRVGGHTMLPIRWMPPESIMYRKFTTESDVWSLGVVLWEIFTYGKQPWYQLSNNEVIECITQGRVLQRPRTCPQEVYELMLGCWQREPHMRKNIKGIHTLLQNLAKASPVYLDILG

For `CN(C)c1cc2c(Nc3ccc4nc(Cc5ccccc5)[nH]c4c3)ncnc2cn1`, the inhibition in test [1] came out at 1.5%; in [2], 5.94%; in [3], 11.9%; in test [4], 3.86%; in test [5], 4.47%; in test [6], 6.39%. Also, the inhibition in [7] was determined as 21%; in test [8], 1.01%; in test [9] it was 4.65%; in [10], 4.28%; in [11] it was 3.31%; in test [12] it was 3.89%. In addition, the inhibition was 2.87% in test [13]; 3.93% in [14]; 4.24% in test [15]; 8.4% in test [16]; 13.7% in test [17]; -8.04% in [18]. The inhibition in [19] came to 32.2%; in [20], 3.28%.
Regarding `COC(=O)Nc1nc2cc(Oc3ccc(NC(=O)Nc4cccc(C(=O)O)c4)cc3)ccc2[nH]1`, the inhibition in test [1] was -0.23%; in test [2] it was -2.22%; in test [3] it was 0.87%; in [4] it was 1.97%; in [5] it was 7.16%; in [6], -0.91%. Further, the inhibition in test [7] is 17.4%; in [8] it was -0.08%; in [9], 0.6%; in [10], 1.98%; in test [11], 3.47%; in test [12], 0.82%. The inhibition in [13] is 1.02%; in test [14] it was 1.95%; in test [15], 3.8%; in test [16], -2.97%; in [17], 1.48%; in test [18], 1.17%. Also, the inhibition in test [19] is 9.64%; in test [20], -1.89%.
As to `NS(=O)(=O)c1ccc(N/N=C2\C(=O)Nc3ccc(C(=O)NCCc4c[nH]cn4)cc32)cc1`, the inhibition in test [1] was -0.45%; in [2], 5.46%; in test [3] it was 12.1%; in [4], 1.64%; in test [5], 3.16%; in test [6], 1.59%. The inhibition is 10.1% in [7]; 1.35% in [8]; 2.72% in test [9]; 5.55% in test [10]; 14.9% in test [11]; 6.79% in test [12]. Further, the inhibition in test [13] was 31.4%; in [14] it was 9.97%; in [15], 41.8%; in test [16], 3.49%; in [17] it was 3.55%; in test [18] it was -1.79%. The inhibition in [19] worked out at 71.5%; in test [20], 3.83%.
Take `COc1ccc(-c2nn3ncccc3c2-c2ccnc(Nc3ccc(Cl)c(C(F)(F)F)c3)n2)cc1`: the inhibition is -1.11% in test [1]; 1.4% in test [2]; 1.86% in test [3]; 4.94% in test [4]; 4.42% in test [5]; 0.89% in [6]. In addition, the inhibition in test [7] was 13.3%; in test [8], 0.86%; in test [9], 1.6%; in [10] it was -2.59%; in [11], -1.35%; in [12], -0.25%. For the same compound, the inhibition in [13] was 2.61%; in [14], -0.42%; in [15], 2.6%; in [16], 3.13%; in test [17], 3.03%; in test [18] it was -2.93%. Moreover, the inhibition is 5% in test [19] and 1.01% in test [20].
For the compound `O=C(Nc1n[nH]c2nc(-c3ccco3)c(Br)cc12)C1CC1`, the inhibition in [1] was -0.45%; in test [2], 4.92%; in test [3], 9.1%; in test [4], 7.26%; in [5], 13.7%; in test [6] it was 2.22%. The inhibition in test [7] was -0.4%; in test [8], 0.93%; in test [9], 0.24%; in test [10], 3.1%; in test [11], 3.72%; in test [12] it was -0.07%. In addition, the inhibition was 1.56% in test [13]; 1.75% in test [14]; 4.33% in test [15]; 2.71% in [16]; 5.55% in test [17]; -1.26% in test [18]. The figures for the inhibition in [19] and in test [20] were -3.66% and 2.52%, respectively.
For the compound `CCCN1CCC=C(c2ccc(Nc3nc(Nc4ccccc4C(N)=O)c4cc[nH]c4n3)c(C)c2)C1`, the inhibition in test [1] came to 1.61%; in test [2] it was 6.08%; in test [3], 8.24%; in test [4], 3.32%; in test [5] it was 3.76%; in test [6], 26.4%. For the same compound, the inhibition in test [7] was 70.1%; in test [8], 1%; in [9], 12.7%; in test [10], 2.13%; in test [11], 6.59%; in [12], 3.01%. Besides, the inhibition in test [13] was 6.47%; in test [14], 2.46%; in test [15], 3.13%; in test [16] it was 6.59%; in test [17], 13.1%; in test [18], -5.21%. The inhibition in test [19] was 70.7%; in test [20], 6.15%.
